Source: the supplement of paper PMC10646978
± gives the standard deviation.

Columns and labels:
Conditions in all cases: modulator concentration 10 µM
[1] = test system: RAW-Dual (murine macrophage reporter line); assay: NF-kB reporter (SEAP) activity fold change vs agonist alone; higher = enhanced NF-kB activity
Outline: (§1)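 Compound reached 10 μM final in each well by pin transfer, onto RAW-Dual murine macrophage reporter cells seeded at 50 000 per well in 384-well plates. After 1 hour at 37 °C, the cells were stimulated overnight with a PRR agonist. SEAP in the supernatant was read with QUANTI-Blue at 620 nm absorbance for NF-κB, and Lucia luciferase was read with QUANTI-Luc luminescence for IRF. Each signal was turned into fold change against the mean agonist-only control on the same plate, and two replicate plates were averaged with propagated errors.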

[2] = test system: RAW-Dual (murine macrophage reporter line); assay: IRF reporter (Lucia luciferase) activity fold change vs agonist alone; higher = enhanced IRF activity
Outline: as §1

[3] = test system: RAW-Dual (murine macrophage reporter line); assay: viability score (confluency relative to resting cells, overnight) (fraction); higher = more viable, active = viable (0.7 or more)
Outline: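 Two confluency masks, generated with IncuCyte software over all imaged wells, were applied to IncuCyte images of RAW-Dual macrophages. The cells, in 384-well plates, had been exposed overnight to 10 μM final compound. The viability score is confluency as a fraction of resting cells, and a compound met the cutoff only with both masks above 70% of resting cells.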

[4] = agonist: CpG ODN 1826 0.5 ug/mL

SMILES | NF-kB reporter [1, 4] | NF-kB reporter ([1]; agonist: LPS 0.1 ug/mL) | NF-kB reporter ([1]; agonist: MPLA […]) | IRF reporter ([2]; agonist: 3'3'-cGAMP 10 ug/mL) | IRF reporter ([2]; agonist: LPS 0.1 ug/mL) | IRF reporter ([2]; agonist: MPLA […]) | viability score [3]
COc1ccccc1-c1nnc(NC(=O)c2cc(C)nn2C)o1 | 1.08 ± 0.11 | 1 ± 0.079 | 1.01 ± 0.08 | 0.945 ± 0.034 | 0.965 ± 0.064 | 0.953 ± 0.17 | 0.998 (active)
Cc1c(C(=O)OC(C)C)sc(NC(=O)C(C)(C)C)c1C(=O)OC(C)C | 0.823 ± 0.081 | 0.908 ± 0.044 | 1.09 ± 0.099 | 1 ± 0.06 | 1.56 ± 0.095 | 1.77 ± 0.16 | 0.985 (active)
N#Cc1nc(-c2ccc(COc3ccc(Cl)cc3)o2)oc1N1CCCCC1 | 0.826 ± 0.063 | 1.29 ± 0.14 | 1.13 ± 0.075 | 1.21 ± 0.047 | 1.57 ± 0.1 | 1.12 ± 0.15 | 0.998 (active)
O=C1C(=Cc2ccccc2)SC(=S)N1CO | 0.546 ± 0.053 | 0.757 ± 0.058 | 0.725 ± 0.08 | 0.741 ± 0.073 | 1.03 ± 0.16 | 1.15 ± 0.32 | 0.968 (active)
Cc1cc(C)nc(Nc2ncc(O)n2-c2ccc(F)cc2)n1 | 1.11 ± 0.087 | 1.1 ± 0.13 | 1.01 ± 0.038 | 0.992 ± 0.074 | 1.04 ± 0.14 | 1.16 ± 0.27 | 0.991 (active)
CNCC[C@@H](Oc1cccc2ccccc12)c1cccs1 [Prestw-1708] | 0.661 ± 0.054 | 0.98 ± 0.073 | 1.18 ± 0.19 | 1.19 ± 0.076 | 1.11 ± 0.16 | 1.16 ± 0.28 | 0.384 (inactive)
COc1nc(C)cnc1NS(=O)(=O)c1cccnc1-c1ccc(-c2nnco2)cc1 | 0.964 ± 0.21 | 0.98 ± 0.18 | 1 ± 0.09 | 0.852 ± 0.047 | 0.982 ± 0.26 | 1.06 ± 0.24 | 0.979 (active)
O=C(Nc1c(Cl)cncc1Cl)c1ccc(OC(F)F)c(OCC2CC2)c1 | 2.48 ± 0.36 | 1.99 ± 0.17 | 1.44 ± 0.1 | 0.804 ± 0.025 | 0.908 ± 0.094 | 1.24 ± 0.22 | 0.968 (active)
Cc1cc(CCNC(=O)c2cc3ccccc3s2)nn1C | 1.2 ± 0.12 | 1.07 ± 0.082 | 0.991 ± 0.064 | 0.82 ± 0.032 | 1.03 ± 0.06 | 0.993 ± 0.16 | 0.997 (active)
CSc1nnc2c(n1)[nH]c1c(C)cccc12 | 1.01 ± 0.082 | 0.931 ± 0.096 | 0.904 ± 0.098 | 0.989 ± 0.066 | 1.31 ± 0.25 | 1.42 ± 0.33 | 1.02 (active)
COc1cc2nc(N3CCN(C(=O)c4ccco4)CC3)nc(N)c2cc1OC [Prestw-947] | 0.258 ± 0.041 | 1.09 ± 0.083 | 1.14 ± 0.11 | 1.59 ± 0.049 | 1.28 ± 0.18 | 1.48 ± 0.33 | 0.971 (active)
Cn1c(=O)cc(N2CCC[C@@H](N)C2)n(Cc2cc(F)ccc2C#N)c1=O | 0.989 ± 0.074 | 1.02 ± 0.055 | 1.02 ± 0.044 | 0.225 ± 0.013 | 0.971 ± 0.061 | 0.886 ± 0.082 | 1 (active)
COc1cc(C=C(C#N)c2nc3ccccc3[nH]2)cc(Cl)c1O | 1.23 ± 0.07 | 1.05 ± 0.09 | 0.992 ± 0.029 | 1.09 ± 0.039 | 1.06 ± 0.061 | 1.07 ± 0.14 | 0.998 (active)
Cc1cc(O)c2c(c1)C(=O)c1cccc(O)c1C2=O | 0.969 ± 0.08 | 1.08 ± 0.1 | 1.1 ± 0.024 | 0.894 ± 0.08 | 0.973 ± 0.1 | 0.953 ± 0.11 | 0.986 (active)
